From PubChem BioAssay AID1508600 (Functional Genomics Laboratory (NCATS/FGL), 2020)
In all, about 53,000 sequences went through this assay and about 3,700 (7%) were called active. The sample as a whole holds a higher share of actives than the screen did. Values without a mark were called inactive.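 Rule for the calls: active = gene knockdowns whose robust z-score for IL-1 alpha signal is at least 2 or at most -2, so actives lie on both sides; inactive = the rest.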

Test: Components of the Cytosolic LPS Sensing Pathway: Gene Identification via Genome-wide siRNA Screen;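 note: robust z of the log signal after scaling to non-targeting control siRNA wells of the plate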
Details: RAW264.7 macrophages, IL-1a HTRF, actives lie on both sides, screened at 100 nM (by protocol), cells primed 5 h with Pam3CSK4 first
Outline: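 RAW264.7 mouse macrophages reverse-transfected with single siRNAs (100 nM final) for 48h, primed with Pam3CSK4 for 5 hours, then transfected with LipidA for 24 hour. Supernatant IL-1a read by HTRF; values normalized to negative-control median, log-transformed robust z-scores.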

Point of comparison: GGAAACCUUUUACCUUUAATT against Padi1, z-score -0.874. Against it:
- GGAAAGUUUGCACUGUAAATT against Tiam2 — higher, -0.207
- CCGUCUUCACCUGAUACAGTT against Ube2d2b — higher, 0.501
- GCUGAACGGUCUCAAACAGTT against Cdca3 — higher, 0.395
- GGUGUCUCUGAUGAAUCACTT against Syt15 — higher, 1.21
- GGAAGUCCAACUUCUUCCATT against Ebf4 — higher, -0.153
- GGCAUGAUGAUAUUUGAAATT against Glrp1 — higher, -0.142
- GGAAAAAGAUGUCCUAUCUTT against Rufy2 — lower, -1.08
- GGAUGUGGGUGGAUAUCAUTT against Sit1 — higher, 0.145
- GCUUAUCGAAUUCUUCUCCTT against Cnpy2 — higher, 0.417
- CUAGAUGCACAGAAUAGCATT against Prm1 — lower, -1.83
- GCAAUAGGCAAUCUGGGAUTT against Olfr52 — higher, 0.504
- GCCUCAAUAAAUUGUCAGCTT against Slc25a17 — higher, -0.0131
- GCUGCAUAGAAUGACACGATT against Pip5kl1 — higher, 0.851
- GGCAAAGACGACCUCUCACTT against Vtcn1 — lower, -1.56
- GGAUGAUGAAGUCAAAUUUTT against Slc26a5 — higher, 0.0656
- CGACACCUAAGUUCAGCACTT against Mief2 — lower, -1.91
- GCACUUUCAUGGAUAUAAGTT against Rab22a — higher, -0.366
- GGCACUACUAAGAACCUUATT against Tmem69 — higher, 0.728
- CCAAAAUCGGGAAAGGAAATT against Ldb2 — higher, -0.00816
- GGCUUGACCUGCGUCUUCATT against 1700001P01Rik — higher, 0.736
- GGAACAUUGGCAUCACGACTT against Acy1 — higher, 0.901
- CCAUCUCUUACUAUCCAUGTT against Cmbl — lower, -1.03
- GGCAUGACUGGACUGAAAATT against Ythdf3 — lower, -0.976
- GGGAUUUAGCACAAGAUACTT against Brinp3 — higher, 0.606
- GGUAUUCUUGGAAGGAGGGTT against Prss22 — higher, 0.153
- CGAAAAUCUUCUGGCUCACTT against Llgl2 — lower, -0.922
- GGGACUUAGAAACAAUCCATT against Hsd3b4 — higher, 1.77
- GGUAGCGAUGUUUUCUUAUTT against Nt5dc3 — higher, 1.66
- GGUCAUGCUGAUCAGCGACTT against Itfg2 — higher, -0.564
- CGCCGCACAGUUAAUGCUUTT against Mettl17 — higher, 0.973
- GCGAGAGAUGAAAUGGGUGTT against Tbc1d10c — higher, 1.07
- GGUUUUAUCUCUUGUGCCCTT against Myl10 — higher, -0.565
- GGCCAAGGAUCCAUCUGUATT against Magee1 — higher, 0.11
- GCAAUAGCAGCAACUCUUATT against Dbpht1 — higher, -0.369
- GGGAGAUGUCUUACACAUGTT against Fkbp2 — higher, 1.12
- GGUGGUUCUCAGCUGUGUATT against Arhgef18 — lower, -1.08
- GGAUGAUGAAUGCAAUUAATT against Eed — lower, -0.882
- GGUGGAAGACUUCAGUGAATT against Clgn — higher, 0.384
- CAGCUUGUGCUCGAGUAAATT against Gm3579 — lower, -1.14
- GGACAGAAAGGUACCCUUATT against Slc30a5 — higher, 0.461
- GGUAGUUGUUCUAUGUUUUTT against Olfr967 — lower, -1.07
- CGUGGAGCUACCAUAUAGGTT against Mob3b — higher, 0.581
- CGACCAGCUUCUAGUGCUUTT against Pcdha8 — higher, -0.431
- CCAAGCCUCCAAUGGUCAGTT against Stat6 — higher, -0.623
- GCACUAUGACUACAAGAGUTT against Olfr1457 — lower, -0.965
- GCCGUUGCCUUUCAAGGGATT against Inhbe — higher, -0.112
- GCUUUUCCGUGAUCAUACATT against Tex14 — higher, 0.0691
- GGAUCCAGAUACUCCCAAGTT against Camp — lower, -1.08
- CCUACCAGUUCCUAUUUAGTT against Alas2 — higher, 0.452
- GGGUCUCCGAAACUACUUATT against Tmem144 — higher, 0.00626
- GCCAAUUUGACUUGUAAGUTT against Slc22a3 — higher, 1.4
- GGUUUCUGGAAGAAACUGGTT against Polr1a — lower, -0.927
- CAUUGUCAUUCUAGUUGCATT against Olfr1251 — higher, 0.64

In the case of UCACAGUCAUCAUUGUUUCTT against Olfr825, the z-score was -2.83 (active).
In the case of GGUACCAUGAAGGAUUUAUTT against Tspan2, the z-score was 3.24 (active).
For GGAAAAAAAGGUAGCUGGATT against Tspyl4, the z-score was 2.82 (active).
For GAAGCAGAACUUGAGCAAGTT against Phgdh, the z-score was 2.07 (active).
In the case of CGCAUACUGAUGAUAACUATT against Zfp317, the z-score was 2.12 (active).
With GGACGACGACUUUUUAAAATT against Pnmal1 the z-score was 2.18 (active).
With GGUCCAGAGAAGGCAAGCUTT against Elf3 the z-score was 5.87 (active).
With GGACUACAUGCUCACGUUATT against Ccm2 the z-score was 2.07 (active).
For GGUUCCUCUCAAAAUUCAATT against Gprc6a, the z-score was 3.13 (active).
In the case of CCUUAAAAGUAACCACUGUTT against Slc6a6, the z-score was 2.38 (active).
In the case of GGCUCUAACAGCUACAUGUTT against Hspb7, the z-score was -2.21 (active).
In the case of CCUACUUUGGACUCUUUCATT against Tnfsf12, the z-score was -2.25 (active).
In the case of GCAAAAGUGUAUCAUGAUGTT against Olfr1052, the z-score was -2.17 (active).
For GGGUUUCUUGAUUCUGACCTT against Ccl5, the z-score was -2.33 (active).
With GCUGAGUGAAUCCACGUACTT against Mzb1 the z-score was -2.65 (active).
